According to PubChem BioAssay (Tox21):
Results filed as inconclusive are left out. A call without a number means that no potency is given here. Activity calls are given as the source filed them. The call rests on the fitted dose curve.

Biological target: Beta-2 adrenergic receptor (Homo sapiens) (UniProt P07550)
Test: Adrenergic beta2 receptor (ADRB2) small molecule agonists, cell-based qHTS assay (AID 1963593);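 further: CHO cells stably overexpressing human ADRB2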
Details: CHO-ADRB2 cells, cAMP HTRF, 30 min; series mostly up to 92.4 µM
Procedure, shortened: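 CHO cells stably over-expressing ADRB2 were plated overnight at 37C, then dosed with compounds plus a stimulation mix containing 100uM IBMX and 25uM Ro-20-1724 for 0.5hr at room temperature. cAMP was measured by HTRF competition, 1hr.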

Beta-2 adrenergic receptor (Homo sapiens), sequence (P07550 whole entry, looked up): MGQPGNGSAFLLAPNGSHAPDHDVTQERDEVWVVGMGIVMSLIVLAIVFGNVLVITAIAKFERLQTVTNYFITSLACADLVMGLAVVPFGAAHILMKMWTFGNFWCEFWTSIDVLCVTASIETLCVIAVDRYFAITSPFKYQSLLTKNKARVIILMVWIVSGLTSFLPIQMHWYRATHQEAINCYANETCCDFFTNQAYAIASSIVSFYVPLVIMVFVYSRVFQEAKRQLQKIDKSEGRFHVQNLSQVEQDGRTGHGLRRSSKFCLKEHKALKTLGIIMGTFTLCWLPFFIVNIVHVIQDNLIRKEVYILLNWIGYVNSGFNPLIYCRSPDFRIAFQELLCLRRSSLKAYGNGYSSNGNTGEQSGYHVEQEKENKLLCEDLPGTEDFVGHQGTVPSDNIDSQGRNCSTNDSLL

| SMILES | Potency |
| --- | --- |
| CO[C@@H]1[C@@H](OC)[C@H](C)[C@@](O)(CC(=O)O)O[C@H]1[C@H](C)[C@H]1O[C@@]2(CC[C@@](C)([C@H]3CC[C@@](C)([C@@H]4O[C@@H]([C@H]5O[C@](C)(O)[C@H](C)C[C@@H]5C)C[C@@H]4OC4C[C@H](OC)[C@@H](OC)[C@H](C)O4)O3)O2)C[C@H](O)[C@H]1C (stereo partly drawn) | inactive |
| c1ccc2sc(SN3CCOCC3)nc2c1 | inactive |
| O=C(O)Cc1ccc(Cl)cc1Cl | inactive |
| Cc1ccc([N+](=O)[O-])c(N)c1 | inactive |
| OC[C@H]1O[C@@H](OCCc2ccc(O)cc2)[C@H](O)[C@@H](O)[C@@H]1O | inactive |
| CCc1ccc2c(c1)C(=O)c1ccccc1C2=O | inactive |
| CC(C)c1cccc(C(C)C)c1NC(=O)NS(=O)(=O)c1cc(C(C)(C)O)co1 | inactive |
| [Cl][Au]([Cl])[Cl] | inactive |
| CCc1oc2ccccc2c1C(=O)c1cc(I)c(O)c(I)c1 | inactive |
| CC1=CCC(C(C)C)C=C1 (stereo not drawn) | inactive |
| Oc1ccc(Cc2ccccc2)cc1 | inactive |
| Cc1cc(-c2ccc(N=Nc3cc(S(=O)(=O)O)c4ccccc4c3N)c(C)c2)ccc1N=Nc1cc(S(=O)(=O)O)c2ccccc2c1N | inactive |
| CC[C@]12CCCN3CCc4c(n(c5ccccc45)C(=O)C1)[C@@H]32 | inactive |
| C=CCCCCCC | inactive |
| O=C(O)C(=O)Cc1ccccc1 | inactive |
| O=C1c2ccccc2C(=O)c2c(Cl)cccc21 | inactive |
| COC(=O)CCCCCCCC(=O)OC | inactive |
| CC/C=C\CCCCCO | inactive |
| COc1ccc(C2CNC(=O)C2)cc1OC1CCCC1 (stereo not drawn) | inactive |

Biological target: D(2) dopamine receptor (Homo sapiens) (UniProt P14416)
Test: Dopamine D2 receptor (DRD2) small molecule agonists, cell-based qHTS assay (AID 1963594); further: nearly all actives have a fitted effect of over 35% in size; further: potency means the concentration at half of the fitted maximal effect
Details: HEK293-DRD2 cAMP HTRF, agonist mode, 30 min; series mostly up to 92.4 µM
Procedure, shortened: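 cAMP accumulation in DRD2-HEK293 cells measured by HTRF after 1 h detection; compounds added 10 min before NKH477 (200nM […]) forskolin-analogue stimulation, 30 min at room temperature, with Ro20-1724 present at 0.1 mM final.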

D(2) dopamine receptor (Homo sapiens), sequence (P14416 whole entry, looked up): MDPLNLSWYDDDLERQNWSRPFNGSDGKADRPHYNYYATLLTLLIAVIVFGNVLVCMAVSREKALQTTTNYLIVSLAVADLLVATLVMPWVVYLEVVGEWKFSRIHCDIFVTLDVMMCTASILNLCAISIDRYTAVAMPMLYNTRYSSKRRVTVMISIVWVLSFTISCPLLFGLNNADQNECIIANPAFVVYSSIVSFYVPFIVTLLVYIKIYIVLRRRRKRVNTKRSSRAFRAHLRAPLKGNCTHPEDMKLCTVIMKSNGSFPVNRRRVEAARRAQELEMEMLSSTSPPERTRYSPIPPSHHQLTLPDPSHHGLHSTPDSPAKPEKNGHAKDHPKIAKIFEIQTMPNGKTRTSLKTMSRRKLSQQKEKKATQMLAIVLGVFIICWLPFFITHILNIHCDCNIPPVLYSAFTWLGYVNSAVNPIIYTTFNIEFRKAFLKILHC

| SMILES | Potency |
| --- | --- |
| CO[C@@H]1[C@@H](OC)[C@H](C)[C@@](O)(CC(=O)O)O[C@H]1[C@H](C)[C@H]1O[C@@]2(CC[C@@](C)([C@H]3CC[C@@](C)([C@@H]4O[C@@H]([C@H]5O[C@](C)(O)[C@H](C)C[C@@H]5C)C[C@@H]4OC4C[C@H](OC)[C@@H](OC)[C@H](C)O4)O3)O2)C[C@H](O)[C@H]1C (stereo partly drawn) | inactive |
| O=Cc1ccc(O)c(O)c1O | inactive |
| c1ccc2sc(SN3CCOCC3)nc2c1 | inactive |
| O=C(O)Cc1ccc(Cl)cc1Cl | inactive |
| Cc1ccc([N+](=O)[O-])c(N)c1 | inactive |
| CCN(CC)c1ccc2c(-c3ccccc3C(=O)O)c3ccc(=[N+](CC)CC)cc-3oc2c1 | 58.8 µM (active) |
| CCCCCCCCCC(C)C=O (stereo not drawn) | inactive |
| CCC(Cl)CCC(Cl)C(Cl)CC(Cl)C(Cl)C(Cl)CCl (stereo not drawn) | inactive |
| CCOc1ccc(NC(C)=O)cc1N | inactive |
| CCc1ccc2c(c1)C(=O)c1ccccc1C2=O | inactive |
| CC(C)c1cccc(C(C)C)c1NC(=O)NS(=O)(=O)c1cc(C(C)(C)O)co1 | inactive |
| [Cl][Au]([Cl])[Cl] | inactive |
| CCc1oc2ccccc2c1C(=O)c1cc(I)c(O)c(I)c1 | inactive |
| C=C[Si]1(C)O[Si](C)(C=C)O[Si](C)(C=C)O[Si](C)(C=C)O1 (stereo not drawn) | inactive |
| CC1=CCC(C(C)C)C=C1 (stereo not drawn) | inactive |
| Oc1ccc(N=Nc2ccccc2)cc1 | inactive |
| Cc1ccc(Cl)cc1N | inactive |

| SMILES | Potency |
| --- | --- |
| Oc1ccc(Cc2ccccc2)cc1 | inactive |
| Cc1cc(-c2ccc(N=Nc3cc(S(=O)(=O)O)c4ccccc4c3N)c(C)c2)ccc1N=Nc1cc(S(=O)(=O)O)c2ccccc2c1N | inactive |
| CC[C@]12CCCN3CCc4c(n(c5ccccc45)C(=O)C1)[C@@H]32 | inactive |
| C=CCCCCCC | inactive |
| COC(=O)/C=C(\C)CCC=C(C)C | inactive |
| CCN(CCC#N)c1ccc(N=Nc2c(Cl)cc([N+](=O)[O-])cc2Cl)cc1 | inactive |
| CCCCCC[C@@H](O)C/C=C\CCCCCCCC(=O)OC | inactive |
| NCCN1CCOCC1 | inactive |
| O=C(c1ccccc1)c1cc(Cl)ccc1O | inactive |
| NCCc1cnc[nH]1 | inactive |
| O=C1c2ccccc2C(=O)c2c(Cl)cccc21 | inactive |
| COC(=O)CCCCCCCC(=O)OC | inactive |
| OCCN1CCN(CCO)CC1 | inactive |
| CC/C=C\CCCCCO | inactive |
| O=C(NOCC1CC1)c1ccc(F)c(F)c1Nc1ccc(I)cc1Cl | inactive |
| c1ccc(-c2nc3ccccc3[nH]2)cc1 | inactive |
| CC(=O)Nc1cccc(N)c1 | inactive |
